# The whole screen tested about 360,000 compounds, of which about 2,800 (0.78%) were called active. Only a selection was taken, and actives are over-represented in it overall. Values without a mark were called inactive. Cut-off read from the data, not from the text of the source: active = inhibition above about 26%; inactive = the rest.
# Test system: Nicotinate-nucleotide adenylyltransferase NadD (Staphylococcus aureus N315)
# Experiment: S. aureus NadD enzyme activity blockers – biochemical, colorimetric, uHTS, primary screen (AID 602399)
# Details: purified NadD enzyme, colorimetric absorbance read-out; at 20 µM; stronger effect = higher value
row,Compound,inhibition
1,CCC1CCc2c(sc(NC(C)=O)c2C#N)C1 (stereo unspecified),1.07%
2,Cc1nc(N2CCOCC2)c2c(C)c(C(=O)Nc3ccc(C(F)(F)F)cc3)sc2n1,-4.82%
3,Cc1ccc(C(=O)COC(=O)c2cccc(N3C(=O)c4c(C)nc5ccccc5c4C3=O)c2)cc1C,29.7% (active)
4,CCCCN(C=O)c1c(CC)nc2c(OCc3ccccc3C(=O)OC)cccn12,3.2%
5,CC(=O)C1=C(C)NC2=C(C(=O)CC(C)(C)C2)C1C (stereo unspecified),-0.177%
6,CC(=O)Nc1ccc(SCC(=O)Nc2ccccc2Oc2ccccc2)cc1,-2.74%
7,CC(=O)c1ccc(Nc2nc(C(N)c3ccccc3Cl)cs2)cc1 (stereo unspecified),-4.95%
8,Cc1ccc(N=C2NC(=O)/C(=C/C=C/c3ccco3)S2)cc1C,37.2% (active)
9,COc1ccc(NC(=O)N(C)C[C@@H]2OCc3cn(nn3)CCCC(=O)N([C@H](C)CO)C[C@H]2C)c(OC)c1,-0.14%
10,Cc1cccc(N=C2NC(=O)/C(=C/c3cn(C)c4ccccc34)S2)c1,37% (active)
11,CCNc1nc(N)nc(Oc2ccc(OCC)nn2)n1,-1.59%
12,COc1ccc(NS(=O)(=O)c2cc(NC(=O)COc3ccccc3F)ccc2OC)cc1,-11.4%
13,COc1ccc(C(C#N)(CC(=O)O)c2cnccn2)cc1OC (stereo unspecified),-3.22%
14,COc1ccc(C(=O)Nc2cccc(/C=C(/CCC(=O)O)c3nc4ccccc4s3)c2)cc1,35.2% (active)
15,COc1ccc(C)cc1NC(=O)c1cc(-c2ccccc2)nc2c1cnn2C(C)C,-10.2%
16,COc1cc(C(F)(F)F)c(C(=O)N(C)c2ccc(Cl)cc2)cn1,-3.26%
17,Cc1ccc(C2=NN(C(=O)COc3ncnc4ccccc34)C(c3ccco3)C2)cc1 (stereo unspecified),0.743%
18,CCN(CC)C(=O)c1sc2nc(-c3ccccc3)ccc2c1N,29.7% (active)
19,CN(C)S(=O)(=O)c1ccc(N/C=C(\[N+](=O)[O-])S(=O)(=O)c2ccccc2)cc1,-3.76%
20,O=c1[nH]c(CSc2ncc(-c3ccc(F)cc3)n2Cc2ccco2)nc2ccccc12,1.31%
21,O=C1OC(NC(=O)c2ccccc2)C(N2CCOCC2)=C1Cl (stereo unspecified),-2.17%
22,CCn1cc(CN2CCN(CC(C)(C)C)C(CCO)C2)c2ccccc21 (stereo unspecified),-1.34%
23,Cc1ccc(S(=O)(=O)NCC(=O)N(CC(=O)NC(C)(C)C)Cc2cccs2)cc1,-3.65%
24,O=C(CNC(=O)c1cccs1)N/N=C/c1cccc(Br)c1,-5.24%
25,O=C(CC(NS(=O)(=O)c1ccc(Cl)cc1)c1ccco1)NC1CCCC1 (stereo unspecified),1.19%
26,COc1ccc(C(=O)N2CCCC(C(=O)c3ccccc3OC)C2)cc1OC (stereo unspecified),-7.22%
